Compound activity: PubChem BioAssay, several laboratories
Only some compounds are listed: those with a hit (about 2.7% of all), similar ones and a draw of the others.
proKLK7 act: activates the human kallikrein-7 zymogen | P49862 | purified proKLK7, EDANS-DABCYL substrate fluorescence; 100% is mature enzyme control, 0% vehicle | activation, % at 7 µM | hit rate 0.9% among 370,000;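 active = activation above the mean of all tested compounds plus 3 SD, computed per campaign excluding outliers beyond control limits, cut at about 13% in these data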
FAS TE block: inhibitors of human fatty acid synthase thioesterase domain; hit rate 0.67% among 360,000; inhibition, % at 15 µM; P49327; recombinant FAS-TE, OMFH fluorogenic substrate, fluorescence endpoint;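 active = compounds whose normalised, plate-corrected inhibition of enzyme fluorescence in the single-dose primary screen is 50% or more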
PfGluPho inh: PfG6PD (Plasmodium falciparum) enzyme inhibition. hit rate 0.78% among 350,000. PfGluPho enzyme, NADPH resazurin-diaphorase fluorescence. AID 504690. inhibition, % at 20 µM;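 active = inhibition reaching at least a set limit at 20 µM in the primary screen, cut at about 59% in these data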
Neddylation inh: cullin neddylation inhibition. TR-FRET cullin neddylation, biochemical. calls only at 25 µM. hit rate 0.58% among 360,000; in the data active = inhibition above about 36%
PfGluPho conf: confirmation of Plasmodium falciparum G6PD inhibitors. recombinant PfGluPho, NADPH-diaphorase-resazurin fluorescence. shares compounds with PfGluPho inh. inhibition, % at 20 µM. AID 504753. hit rate 34% among 2,400;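 active = inhibition of at least 50% at 20 µM in any single replicate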
Diaph ctr 10uM: counter-screen for P. falciparum G6PD inhibitors: diaphorase inhibitors, oxidizers; shares compounds with PfGluPho inh; diaphorase-coupled resazurin reduction, fluorescence, NADPH 10 uM; inhibition, % at 20 µM; hit rate 39% among 820;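 active = average inhibition reaching 50% or more with the compound at 20 µM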;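 also: resorufin red fluorescence formed as diaphorase reduces resazurin using NADPH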
Diaph ctr 30uM: counter-screen for P. falciparum G6PD inhibitors: diaphorase inhibitors, oxidizers; hit rate 29% among 820; Diaphorase/resazurin coupled assay, resorufin fluorescence, 30 uM NADPH; inhibition, % at 20 µM; AID 504863; shares compounds with PfGluPho inh;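 active = inhibition averaging 50% or more, tested at 20 µM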
Of the large screens only hits and unclear results are named; the others gave an inactive call (follow-up assays come after a bar, where shown).

C/C(Cn1nnc([N+](=O)[O-])n1)=N\NC(=O)c1ccccc1O	PfGluPho inh 66.7 | PfGluPho conf 74.6 | Diaph ctr 10uM inactive | Diaph ctr 30uM inactive
O=C(Cn1sc2ccccc2c1=O)Nc1ccc(Cl)cc1	PfGluPho inh 125 | PfGluPho conf 96 | Diaph ctr 10uM inactive | Diaph ctr 30uM inactive
CC1=C/C(=N\OS(=O)(=O)c2ccccc2)C(C)=CC1=O	PfGluPho inh 110.7 (no result: proKLK7 act) | PfGluPho conf 105.4 | Diaph ctr 10uM 97.6 | Diaph ctr 30uM 102.9
Cc1cccc(NC(=O)NN(C(=O)c2ccccc2Cl)C(C)(C)C)c1	none (no result: FAS TE block, PfGluPho inh, Neddylation inh)
COc1ccccc1C(=O)Nc1nnc(S(=O)(=O)N2CCOCC2)s1	none
CC(=O)OCCNc1cc(N2CCN(C)CC2)c2noc3c2c1C(=O)c1ccccc1-3	PfGluPho inh 85 | PfGluPho conf inactive
Cc1cccc(C)c1NC(=O)C1CCN(c2ncccn2)CC1	none (no result: FAS TE block, PfGluPho inh, Neddylation inh)
COc1ccc(CCn2c(NN=C(C)C)nc3c2c(=O)[nH]c(=O)n3C)cc1	PfGluPho inh 118 | PfGluPho conf 51 | Diaph ctr 10uM inactive | Diaph ctr 30uM inactive
Cc1cc(=O)[nH]c(SCC(=O)NC2CCCc3ccccc32)n1 (stereo not given)	none
Cc1ccc(Nc2cc(C)nc(-c3ccccc3)n2)cc1	PfGluPho inh 65 | PfGluPho conf inactive
COc1ccc(C(=O)Nc2ccncc2)c(OC)c1	none
COC(=O)c1ccccc1NC1=C/C(=N\S(=O)(=O)c2cccs2)c2ccccc2C1=O	PfGluPho inh 101 | PfGluPho conf 67 | Diaph ctr 10uM inactive | Diaph ctr 30uM inactive
Cc1ccc(C(=O)Nc2ccc(Br)c(C(F)(F)F)c2)cc1	PfGluPho inh 69 | PfGluPho conf inactive
Cc1nn(-c2ccccc2)c2sc(C(=O)NCc3ccc(F)cc3)cc12	none (no result: FAS TE block, PfGluPho inh, Neddylation inh)
O=C1C(Nc2ccccc2)=C/C(=N/S(=O)(=O)c2cccs2)c2ccccc21	PfGluPho inh 110 (no result: proKLK7 act) | PfGluPho conf 92 | Diaph ctr 10uM 78 | Diaph ctr 30uM 80
CCc1ccc(Nc2nnc(SCC(=O)Nc3sccc3C(N)=O)s2)cc1	PfGluPho inh 67 | PfGluPho conf inactive
C/C(Cn1nnc([N+](=O)[O-])n1)=N\NC(=O)c1ccc(O)cc1O	none | PfGluPho conf 66.8 | Diaph ctr 10uM inactive | Diaph ctr 30uM inactive
CC1=C/C(=N\OS(=O)(=O)c2ccccc2)C(C(C)C)=CC1=O	PfGluPho inh 98.5 (no result: proKLK7 act) | PfGluPho conf 96.3 | Diaph ctr 10uM 76.4 | Diaph ctr 30uM 62.9
CC(c1ccccc1)n1cc(C(=O)N2CCCN(Cc3ccccc3)CC2)nn1 (stereo not given)	none (no result: FAS TE block, PfGluPho inh, Neddylation inh)
CCOc1ccccc1OCCCC(=O)Nc1nc2ccccc2[nH]1	none
COC1=CC(=O)C=C(OC)C1(O)CC(C)=O	PfGluPho inh 68 | PfGluPho conf 54 | Diaph ctr 10uM inactive | Diaph ctr 30uM inactive
COc1cccc(NC(=O)C(OC(=O)c2ccccc2NS(=O)(=O)c2cccs2)c2ccccc2)c1 (stereo not given)	PfGluPho inh 75 | PfGluPho conf inactive
O=S(=O)(NCc1csc(-c2ccccc2)n1)c1ccc(Cl)s1	PfGluPho inh 99 | PfGluPho conf 48 | Diaph ctr 10uM inactive | Diaph ctr 30uM inactive
COC(=O)c1cc2c(c3c4cc(OC)ccc4n(S(=O)(=O)c4ccc(C)cc4)c13)C(=O)N(Cc1ccccc1)C2	none (no result: FAS TE block, PfGluPho inh, Neddylation inh)
CCOC(=O)c1cc2c(s1)-c1c(C)cccc1OC2	none (not shown: Neddylation inh)
O=C(Cn1sc2ccccc2c1=O)Nc1ccc(F)cc1	PfGluPho inh 125 | PfGluPho conf 106 | Diaph ctr 10uM inactive | Diaph ctr 30uM inactive
c1ccc(-c2nnc3n2N=C(c2ccc4ccccc4c2)CS3)nc1	none (no result: FAS TE block, PfGluPho inh, Neddylation inh)
O=C(O)CCNc1cc(N2CCN(C(=O)c3ccco3)CC2)c2noc3c2c1C(=O)c1ccccc1-3	PfGluPho inh 80 | PfGluPho conf inactive
COCCCN1C(=O)[C@H](CC(=O)NCCCCc2ccccc2)[C@]2(C(=O)OC)CCCCC=C12	none (no result: FAS TE block, PfGluPho inh, Neddylation inh)
O=C(CSc1nc2ccccc2[nH]1)NC1CCCc2ccccc21 (stereo not given)	PfGluPho inh 64 | PfGluPho conf 57 | Diaph ctr 10uM inactive | Diaph ctr 30uM inactive
CCCCNC(=O)COC(=O)c1c2c(nc3ccccc13)/C(=C/c1cccs1)CC2	none (not shown: Neddylation inh)
CCCc1c(C(=O)N/N=C/c2ccc(OCc3ccccc3)c(OC)c2)nnn1-c1nonc1N	none
O=c1cc(CO)oc(CN2CCN(CCO)CC2)c1O	none
Clc1ccc(C2=Nn3c(nnc3-c3cc(-c4ccccc4)n[nH]3)SC2)cc1	none
CCOC(=O)c1c(CSc2ccccc2)n(C)c2cc(Br)c(OCC(O)CNC(CO)(CO)CO)cc12 (stereo not given)	PfGluPho inh 61 | PfGluPho conf inactive
